# Measurements from PubChem BioAssay.
# Records with an inconclusive call do not appear. Activity calls are given as the source filed them. Unless noted, no cut-off is given here; in the data, nearly all actives have AC50 up to about 26 µM.
# Tests used:
# [1] = viability loss in pontine glioma line – cell-based, SU-DIPG-XVII, MIPE5.0, CellTiter-Glo, qHTS, dose response (AID 1347060); settings: CellTiter-Glo ATP luminescence;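 for AC50: cells exposed to compound for 48 hours before viability readout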
# [2] = viability loss in pontine glioma line – cell-based, SU-DIPG-XXV, MIPE5.0, CellTiter-Glo, qHTS, dose response (AID 1347065); settings: CellTiter-Glo ATP luminescence;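 note: cells exposed to compound for 48 hours before ATP readout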
# [3] = JHH-DIPG-1 glioma cell viability, MIPE5.0 library, CellTiter-Glo luminescence, qHTS (AID 1347067); settings: JHH-DIPG-1 glioma viability, CellTiter-Glo ATP luminescence;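 note: cells exposed to compound for 48 hours before readout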
# [4] = growth inhibition of DIPG cells – cell-based, MIPE5.0 library, qHTS (AID 1347068; cut-off not given, nearly all actives have IC50 up to about 30 µM;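 for IC50: cells exposed to compound for 48 hours before viability readout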); settings: SU-DIPG-XXV viability
# [5] = growth inhibition of DIPG cells – cell-based, MIPE4.0 library, CellTiter-Glo luminescence, qHTS (AID 1347066; cut-off not given, nearly all actives have AC50 up to about 30 µM;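 note: cells exposed to compound for 48 hours before readout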); settings: SU-DIPG-VI viability, CellTiter-Glo ATP luminescence
# [6] = compounds altering circadian rhythm period length – cell-based, LOPAC library, luminescence reporter (AID 2774; call rule not given here;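 note: values are relative to mean of DMSO wells on each plate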); settings: circadian reporter cells, at 7 µM, actives lie on both sides
# [7] = blockers of polyQ-driven CASP3 activation – cell-based (AID 1583); settings: polyglutamine-induced caspase-3 activation, cell assay; stronger effect = higher value;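 tested at 10 µM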
# [8] = yeast 75Q aggregation reduction – 75Q-TubU reporter (AID 1593); settings: Yeast 75Q polyglutamine aggregation reporter
# [9] = blockers of cytochrome c efflux from mitochondria – biochemical, purified mitochondria (AID 1603); settings: stronger effect = lower value;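 note: mouse liver mitochondria challenged with calcium chloride; signal normalized to the plate average as 100%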
# [10] = polyglutamine aggregate formation blockers (AID 1604); settings: polyglutamine-induced protein aggregation inhibition assay; stronger effect = higher value; tested at 2.5 µM
# [11] = system: Hepatitis C virus NS3 helicase; experiment: blockers of NS3h binding to ssDNA – biochemical, fluorescence polarization, LOPAC1280 library, primary screen (AID 687035; in the data active = inhibition above about 37%); settings: Purified HCV NS3 helicase, Cy5-dT15 ssDNA binding fluorescence polarization; stronger effect = higher value; concentration not given here
# [12] = compounds altering Cy5-DNA-NS3h complex signal – biochemical, LOPAC1280, artefact control for HCV NS3 helicase inhibitor project (AID 687037; call rule not given here); settings: Cy5-DNA-NS3h complex fluorescence interference counterscreen
# [13] = blockers of cellular phospholipid synthesis – cell-based, LOPAC library, screen 4, primary screen (AID 1347384; call rule not given here); settings: animal cells, phospholipid biosynthesis inhibition screen; at 10 µM
# [14] = growth inhibition, single agents and combos, CRL2098, cell-based, BGB or cisplatin IC20 combos, synergistic combos for chromothripsis tumors (AID 1671454; in the data active = inhibition above about 80%;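 note: cells exposed for 96 h before readout; 0% = vehicle DMSO and 100% = killing by high DMSO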); settings: CRL2098 osteosarcoma cells, drug combinations, stronger effect = higher value
# [15] = growth inhibition, single agents and combos, HD-MB03, cell-based, BGB or cisplatin IC20 combos, synergistic combos for chromothripsis tumors (AID 1671455; in the data active = inhibition above about 83%;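 note: 0% = vehicle DMSO and 100% = high DMSO as cytotoxic control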); settings: HD-MB03 medulloblastoma cells, stronger effect = higher value
# [16] = growth inhibition, single agents and combos, UWB1.289, cell-based, BGB or cisplatin combos, synergistic combos for chromothripsis tumors (AID 1671456; in the data active = inhibition above about 80%;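 note: cells exposed to compound for four days; 0% = vehicle DMSO and 100% = killing by high DMSO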); settings: UWB1.289 ovarian carcinoma cells, stronger effect = higher value
# [17] = growth inhibition, single agents and combos, LFS_MB_2R, cell-based, cisplatin combos, synergistic combos for chromothripsis tumors (AID 1671457; in the data active = inhibition above about 80%;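 note: cells exposed to compound for four days before readout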); settings: LFS_MB_2R medulloblastoma cells, stronger effect = higher value
# [18] = UWB1.289_BRCA1 ovarian cancer growth, cell-based, BGB or cisplatin combinations (AID 1671459; in the data active = inhibition above about 80%); settings: UWB1.289 BRCA1 ovarian carcinoma, drug combinations, stronger effect = higher value
# [19] = drug combination toxicity in non-malignant astrocytes – cell-based, BGB or cisplatin IC20 combos, cytotoxicity control for chromothriptic childhood tumor combination screen (AID 1671460; in the data active = inhibition above about 80%;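 note: cells exposed to compounds for 96 hours before viability readout; 0% = vehicle and 100% = killing control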); settings: Human astrocytes, viability inhibition, drug combinations, at 0.5 µM, stronger effect = higher value
smiles,measurement,setting,value
CCC[C@@H]1C[C@@H](C(=O)N[C@@H]([C@H]2O[C@H](SC)[C@H](O)[C@@H](O)[C@H]2O)[C@H](C)Cl)N(C)C1,outcome,[1],inactive
same,outcome,[2],inactive
same,outcome,[3],inactive
same,outcome,[4],inactive
C=C1CC[C@@H]2[C@](C)(CO)[C@H](O)CC[C@@]2(C)[C@@H]1C/C=C1/C(=O)OC[C@H]1O,AC50,[1],16.6 µM (active)
same,AC50,[2],11.8 µM (active)
same,AC50,[3],14.8 µM (active)
same,IC50,[4],20.9 µM (active)
COc1ccc(CCC(=O)c2c(O)cc(O[C@@H]3O[C@H](CO)[C@@H](O)[C@H](O)[C@H]3O[C@@H]3O[C@@H](C)[C@H](O)[C@@H](O)[C@H]3O)cc2O)cc1O,outcome,[5],inactive
O=C(O)c1cc(=O)c2ccc(Cl)cc2[nH]1,period change,[6],-0.105 h (inactive)
O=C(O)C1=CCNCC1,inhibition,[7],3.63%
same,score,[8],1.62
same,cytochrome c release ratio,[9],1.01
same,inhibition of aggregation,[10],45.5%
same,period change,[6],0.375 h (inactive)
same,inhibition,[11],-3% (inactive)
same,fluorescence ratio (interference),[12],1 (inactive)
same,outcome,[13],inactive
CC1(C)[C@@H](O)CC[C@]2(C)[C@H]3C(=O)C=C4[C@@H]5C[C@@](C)(C(=O)O)CC[C@]5(C)CC[C@@]4(C)[C@]3(C)CC[C@@H]12,outcome,[1],inactive
same,outcome,[5],inactive
same,outcome,[3],inactive
same,outcome,[4],inactive
CC1(C)[C@@H](O[C@H]2O[C@H](C(=O)O)[C@@H](O)[C@H](O)[C@H]2O[C@@H]2O[C@H](C(=O)O)[C@@H](O)[C@H](O)[C@H]2O)CC[C@]2(C)[C@H]3C(=O)C=C4[C@@H]5C[C@@](C)(C(=O)O)CC[C@]5(C)CC[C@@]4(C)[C@]3(C)CC[C@@H]12,outcome,[5],inactive
CC[C@@]1(O)C[C@H](O[C@H]2C[C@H](N(C)C)[C@H](O[C@H]3C[C@H](O)[C@H](O[C@H]4CCC(=O)[C@H](C)O4)[C@H](C)O3)[C@H](C)O2)c2c(cc3c(c2O)C(=O)c2c(O)cccc2C3=O)[C@H]1C(=O)OC,AC50,[1],14.8 µM (active)
same,AC50,[2],14.8 µM (active)
same,AC50,[3],11.8 µM (active)
COc1cc([C@@H]2c3cc4c(cc3[C@H](O)[C@H]3COC(=O)[C@@H]23)OCO4)cc(OC)c1OC,AC50,[1],0.525 µM (active)
same,AC50,[2],0.742 µM (active)
same,AC50,[3],1.05 µM (active)
same,IC50,[4],0.934 µM (active)
COC1=C(OC)C(=O)C(C/C=C(\C)CC/C=C(\C)CC/C=C(\C)CC/C=C(\C)CC/C=C(\C)CC/C=C(\C)CC/C=C(\C)CC/C=C(\C)CC/C=C(\C)CCC=C(C)C)=C(C)C1=O,outcome,[5],inactive
C[C@@H]1[C@H](O)[C@@H](C)/C=C/C=C/C=C/C=C/C=C/C=C/C=C/[C@H](O[C@@H]2O[C@H](C)[C@@H](O)[C@H](N)[C@@H]2O)C[C@@H]2O[C@](O)(C[C@@H](O)C[C@@H](O)[C@H](O)CC[C@@H](O)C[C@@H](O)CC(=O)O[C@H]1C)C[C@H](O)[C@H]2C(=O)O,outcome,[1],inactive
same,outcome,[5],inactive
same,outcome,[3],inactive
same,outcome,[4],inactive
CCC(=O)NCC[C@@H]1CCc2ccc3c(c21)CCO3,outcome,[1],inactive
same,outcome,[2],inactive
same,outcome,[5],inactive
same,outcome,[3],inactive
same,outcome,[4],inactive
O=C(O)C1=CCCNC1,period change,[6],0.125 h (inactive)
same,inhibition,[11],-3% (inactive)
same,fluorescence ratio (interference),[12],1 (inactive)
same,outcome,[13],inactive
Nc1ccn([C@@H]2O[C@H](CO)[C@@H](O)[C@H]2O)c(=O)n1,outcome,[2],inactive
same,outcome,[5],inactive
same,outcome,[3],inactive
same,outcome,[4],inactive
O=C(O)c1c2ccccc2cc2ccccc12,inhibition,[7],-6.04%
same,score,[8],0.43
same,cytochrome c release ratio,[9],0.85
same,inhibition of aggregation,[10],33.3%
N=c1ccn2c(n1)O[C@H]1[C@H](O)[C@@H](CO)O[C@H]12,AC50,[1],1.18 µM (active)
same,outcome,[2],inactive
same,outcome,[3],inactive
same,inhibition,[14]; at 0.5 µM,32.1% (inactive)
same,inhibition,"[14]; measured here: combination with BGB at IC20, at 0.5 µM",-10.4%
same,inhibition,"[14]; measured here: combination with cisplatin at IC20, at 0.5 µM",52.4%
same,inhibition,[15]; at 0.5 µM,89.9% (active)
same,inhibition,"[15]; measured here: combo with BGB at IC20, at 0.5 µM",84%
same,inhibition,"[15]; measured here: combo with cisplatin at IC20, at 0.5 µM",91.1%
same,inhibition,[16]; at 0.5 µM,1.85% (inactive)
same,inhibition,"[16]; measured here: inhibition with BGB combination, at 0.05 µM",-40.2%
same,inhibition,"[16]; measured here: inhibition with cisplatin combination, at 0.05 µM",-14.8%
same,inhibition,[17]; at 0.5 µM,-10.7% (inactive)
same,inhibition,"[17]; measured here: combination with cisplatin, at 0.5 µM",6.24%
same,inhibition,"[17]; measured here: combination with cisplatin, at 5 µM",44.7%
same,inhibition,"[18]; BGB combination, concentration series, at 5 µM",22.3%
same,inhibition,[18]; at 0.5 µM,7.05% (inactive)
same,inhibition,"[18]; cisplatin combination, concentration series, at 5 µM",41.2%
same,inhibition,[19],27.9% (inactive)
same,inhibition,[19]; measured here: combo with BGB IC20,22.9%
same,inhibition,[19]; measured here: combo with cisplatin IC20,18.2%
COc1cccc(OC)c1OCCNCC1COc2ccccc2O1 (stereo not drawn),period change,[6],0.335 h (inactive)
same,inhibition,[11],-1% (inactive)
same,fluorescence ratio (interference),[12],1 (inactive)
same,outcome,[13],inactive
COc1c(O)cc2c(c1O)[C@@H]1O[C@H](CO)[C@@H](O)[C@H](O)[C@H]1OC2=O,outcome,[5],inactive
COc1ccc([C@@H]2CC(=O)c3c(O)cc(O[C@@H]4O[C@H](CO[C@@H]5O[C@@H](C)[C@H](O)[C@@H](O)[C@H]5O)[C@@H](O)[C@H](O)[C@H]4O)cc3O2)cc1O,outcome,[1],inactive
same,outcome,[2],inactive
same,outcome,[5],inactive
same,outcome,[3],inactive
same,outcome,[4],inactive
